# Measurements: PubChem BioAssay
# Activity calls are given as the source filed them.
# How the values were obtained:
# [1] = tested on: PRMT1 (protein arginine N-methyltransferase 1); assay: small molecules binding arginine methyltransferase PRMT1 – biochemical, small-molecule microarray, 635 nm fluorescence, primary screen (AID 1088); details: higher = more signal;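 further: binding of Prmt1 protein to compounds spotted on small-molecule microarray slides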
# [2] = growth effects on S. cerevisiae YJM789 – YJM789 clinical isolate, OD600, 24 h, basal, primary screen (AID 1089); details: higher = more signal, called active from +8 up or from −8 down;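 further: growth of clinical yeast isolate S. cerevisiae YJM 789 seeded 1000 cells per well; test concentration not given here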
# [3] = S. pombe growth modifiers, basal conditions – strain 972, OD600, 24 h, no modulator, primary screen (AID 1090);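 further: basal condition with compound alone and no growth modifier present; test concentration not given here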; details: S. pombe 972 growth, higher = more signal, called active from +8 up or from −8 down
# [4] = budding yeast growth modifiers under rapamycin – strain BY4716, OD600, 96 h, primary screen (AID 1091); further: test concentration not given here; details: S. cerevisiae BY4716 + rapamycin, higher = more signal, called active from +8 up or from −8 down
# [5] = target: Torsin-1A-interacting protein 2 (Homo sapiens) (UniProt Q8NFQ8); assay: small molecules binding lysate-expressed LULL1 – cell lysate, human LULL1 lysate, 635/667 nm fluorescence, primary screen (AID 1092); details: small-molecule microarray, hLULL1 lysate binding, 635 nm fluorescence; higher = more signal;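 further: probe is lysate of COS7 cells overexpressing human LULL1; score merges per-feature 667 nm fluorescence with signal-to-noise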
# Torsin-1A-interacting protein 2 (Homo sapiens), sequence (Q8NFQ8 whole entry, looked up): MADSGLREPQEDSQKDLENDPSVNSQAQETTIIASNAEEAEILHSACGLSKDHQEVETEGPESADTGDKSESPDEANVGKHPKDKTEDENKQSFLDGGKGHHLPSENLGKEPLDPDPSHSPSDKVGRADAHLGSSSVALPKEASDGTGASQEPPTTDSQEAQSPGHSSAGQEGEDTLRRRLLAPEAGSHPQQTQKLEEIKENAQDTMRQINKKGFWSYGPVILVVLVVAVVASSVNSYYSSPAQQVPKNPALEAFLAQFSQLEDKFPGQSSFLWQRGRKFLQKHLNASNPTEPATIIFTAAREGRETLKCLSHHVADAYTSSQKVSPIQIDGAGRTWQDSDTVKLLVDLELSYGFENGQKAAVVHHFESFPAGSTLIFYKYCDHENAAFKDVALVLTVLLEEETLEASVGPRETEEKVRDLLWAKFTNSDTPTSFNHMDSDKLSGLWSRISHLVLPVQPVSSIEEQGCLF
# [6] = optical density change of DRC41 E. coli – strain DRC41, OD650, 24 h, E. coli filamentation project, primary screen (AID 1093);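 further: MC1000 strain lacking acrAB efflux and sulA so SOS filamentation is blocked; test concentration not given here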; details: E. coli DRC41 growth, higher = more signal, called active from +8 up or from −8 down
# [7] = probe aLefty2 binding to arrayed compounds – biochemical, biotinylated probe, 635/667 nm fluorescence, primary screen (AID 1094); details: small-molecule microarray, higher = more signal;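 further: score merges spot fluorescence near 667 nm with spot signal-to-noise ratio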
# [8] = tested on: Noggin (protein binding on small-molecule microarray); assay: small molecules binding Noggin protein – biochemical, 635/667 nm fluorescence, primary screen (AID 1095); details: 635 nm fluorescence, higher = more signal;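 further: score merges 667 nm feature fluorescence with signal to noise over triplicate slides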
# [9] = target: Neurogenic locus notch homolog protein 3 (Homo sapiens) (UniProt Q9UM47); assay: small molecules binding NOTCH3 protein – biochemical, 635/667 nm fluorescence, primary screen (AID 1096); details: small-molecule microarray, 635 nm fluorescence, higher = more signal
# Neurogenic locus notch homolog protein 3 (Homo sapiens), sequence (Q9UM47 whole entry, looked up): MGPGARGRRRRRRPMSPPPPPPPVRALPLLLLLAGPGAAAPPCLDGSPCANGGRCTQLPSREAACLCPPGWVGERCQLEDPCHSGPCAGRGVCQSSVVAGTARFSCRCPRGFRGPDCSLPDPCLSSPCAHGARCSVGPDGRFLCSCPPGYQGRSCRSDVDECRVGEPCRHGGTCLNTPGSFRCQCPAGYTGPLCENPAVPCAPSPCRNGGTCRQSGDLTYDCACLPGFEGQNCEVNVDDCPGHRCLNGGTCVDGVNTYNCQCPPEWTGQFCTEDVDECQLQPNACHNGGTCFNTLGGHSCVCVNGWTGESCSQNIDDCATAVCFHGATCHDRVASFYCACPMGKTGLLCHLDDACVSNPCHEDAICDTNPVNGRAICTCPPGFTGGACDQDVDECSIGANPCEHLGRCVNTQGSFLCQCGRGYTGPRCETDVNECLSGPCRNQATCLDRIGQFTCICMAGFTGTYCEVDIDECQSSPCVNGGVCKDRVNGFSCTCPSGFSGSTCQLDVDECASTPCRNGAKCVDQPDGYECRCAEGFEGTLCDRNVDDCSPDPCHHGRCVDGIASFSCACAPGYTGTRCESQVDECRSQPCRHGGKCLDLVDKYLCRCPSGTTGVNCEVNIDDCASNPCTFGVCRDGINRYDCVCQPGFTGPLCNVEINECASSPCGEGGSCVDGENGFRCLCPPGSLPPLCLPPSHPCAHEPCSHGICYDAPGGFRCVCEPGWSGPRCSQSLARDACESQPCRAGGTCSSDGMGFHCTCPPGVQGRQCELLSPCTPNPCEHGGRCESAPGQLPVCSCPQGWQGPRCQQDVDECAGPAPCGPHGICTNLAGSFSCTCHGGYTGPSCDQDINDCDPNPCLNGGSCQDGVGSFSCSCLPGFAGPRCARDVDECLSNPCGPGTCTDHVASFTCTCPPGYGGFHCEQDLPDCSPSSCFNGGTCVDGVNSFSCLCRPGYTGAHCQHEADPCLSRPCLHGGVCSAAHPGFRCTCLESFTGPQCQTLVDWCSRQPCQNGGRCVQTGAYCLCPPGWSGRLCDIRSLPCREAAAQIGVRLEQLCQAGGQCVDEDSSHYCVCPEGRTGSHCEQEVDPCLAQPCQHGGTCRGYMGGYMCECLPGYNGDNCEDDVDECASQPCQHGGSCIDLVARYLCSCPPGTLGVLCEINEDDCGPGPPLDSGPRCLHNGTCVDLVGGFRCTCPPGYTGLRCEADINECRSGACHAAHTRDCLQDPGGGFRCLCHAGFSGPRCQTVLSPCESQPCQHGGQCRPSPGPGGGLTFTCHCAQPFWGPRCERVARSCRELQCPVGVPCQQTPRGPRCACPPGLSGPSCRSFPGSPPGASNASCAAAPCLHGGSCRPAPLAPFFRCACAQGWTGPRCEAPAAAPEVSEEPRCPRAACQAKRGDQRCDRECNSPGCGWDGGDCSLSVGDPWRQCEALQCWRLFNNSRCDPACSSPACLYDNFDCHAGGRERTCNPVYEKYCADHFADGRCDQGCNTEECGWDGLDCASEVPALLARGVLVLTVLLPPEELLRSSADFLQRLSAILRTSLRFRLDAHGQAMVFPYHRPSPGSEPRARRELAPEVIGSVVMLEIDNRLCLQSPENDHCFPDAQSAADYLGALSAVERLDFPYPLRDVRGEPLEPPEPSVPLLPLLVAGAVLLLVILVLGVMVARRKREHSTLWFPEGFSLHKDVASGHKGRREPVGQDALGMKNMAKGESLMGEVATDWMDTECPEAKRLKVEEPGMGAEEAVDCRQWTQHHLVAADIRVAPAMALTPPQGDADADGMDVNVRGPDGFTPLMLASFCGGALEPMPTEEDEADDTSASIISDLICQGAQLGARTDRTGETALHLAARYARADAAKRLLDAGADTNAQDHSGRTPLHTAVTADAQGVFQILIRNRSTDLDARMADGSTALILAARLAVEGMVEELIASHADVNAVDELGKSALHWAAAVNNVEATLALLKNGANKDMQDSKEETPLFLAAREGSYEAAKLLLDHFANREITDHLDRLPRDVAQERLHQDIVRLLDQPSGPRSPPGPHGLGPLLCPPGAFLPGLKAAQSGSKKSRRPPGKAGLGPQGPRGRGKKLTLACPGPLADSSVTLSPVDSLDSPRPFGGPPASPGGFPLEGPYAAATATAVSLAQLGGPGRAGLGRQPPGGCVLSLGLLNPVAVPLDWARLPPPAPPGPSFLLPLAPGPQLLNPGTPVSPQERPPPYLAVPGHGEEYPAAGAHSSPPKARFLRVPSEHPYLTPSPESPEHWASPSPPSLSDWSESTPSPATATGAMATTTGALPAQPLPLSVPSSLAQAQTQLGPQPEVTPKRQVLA
# [10] = probe aEGFR binding to arrayed compounds – biochemical, biotinylated probe, 635/667 nm fluorescence, primary screen (AID 1097); details: small-molecule microarray, higher = more signal;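 further: probe is a biotinylated anti-EGFR antibody binding compounds printed on slides; score combines fluorescence near 667 nm and signal to noise of each spot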
# [11] = tested on: Plasmodium falciparum Sir2 (PF13_0152, Sir2A); assay: Plasmodium falciparum Sir2A binding compounds – biochemical, small-molecule microarray, 635 nm fluorescence, primary screen (AID 1098); details: fluorescence 635 nm, higher = more signal;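 further: score merges spot fluorescence intensity with its signal-to-noise ratio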
# [12] = probe aDKK1 binding to arrayed compounds – biochemical, biotinylated probe, 635/667 nm fluorescence, primary screen (AID 1099); details: small-molecule microarray, higher = more signal;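 further: score merges 667nm spot fluorescence with signal to noise across triplicate slides; reference of the scale not given here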
# [13] = probe aCHRDL2 binding to arrayed compounds – biochemical, biotinylated probe, 635/667 nm fluorescence, primary screen (AID 1100); details: small-molecule microarray, higher = more signal
# [14] = change in splice reporter luminescence, either direction, cell-based, HEK293, spliceosome inhibition project, primary screen (AID 1101); details: HEK293 splicing luciferase reporter, 24 h, higher = more signal, called active from +8 up or from −8 down;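 further: HEK293 cells carrying a splicing-competent luciferase reporter gene; test concentration not given here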
# [15] = target: Fibroblast growth factor 10 (Homo sapiens) (UniProt O15520); assay: compounds binding fibroblast growth factor 10 – biochemical, small-molecule microarray, 635 nm fluorescence, primary screen (AID 1102); details: FGF10 binding, fluorescence 635 nm, higher = more signal
# Fibroblast growth factor 10 (Homo sapiens), sequence (O15520 whole entry, looked up): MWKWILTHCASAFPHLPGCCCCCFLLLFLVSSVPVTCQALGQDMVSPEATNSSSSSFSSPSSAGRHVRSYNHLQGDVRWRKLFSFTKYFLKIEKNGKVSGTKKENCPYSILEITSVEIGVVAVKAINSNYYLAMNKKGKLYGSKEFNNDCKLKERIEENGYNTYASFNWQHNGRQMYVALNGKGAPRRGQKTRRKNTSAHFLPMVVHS
# [16] = tested on: glycogen synthase kinase-3 (GSK3A per assay name; protocol says GSK3B); assay: compounds binding glycogen synthase kinase-3 – biochemical, small-molecule microarray, 635 nm fluorescence, GSK3A, primary screen (AID 1103); details: fluorescence 635 nm, higher = more signal; further: the record names both GSK3A and GSK3B
# [17] = target: Epidermal growth factor receptor (Homo sapiens) (UniProt P00533); assay: compounds binding epidermal growth factor receptor – biochemical, small-molecule microarray, 635 nm fluorescence, primary screen (AID 1104); details: EGFR binding, higher = more signal;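 further: score merges 667 nm emission intensity with spot signal to noise over triplicate slides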
# Epidermal growth factor receptor (Homo sapiens), sequence (P00533 whole entry, looked up): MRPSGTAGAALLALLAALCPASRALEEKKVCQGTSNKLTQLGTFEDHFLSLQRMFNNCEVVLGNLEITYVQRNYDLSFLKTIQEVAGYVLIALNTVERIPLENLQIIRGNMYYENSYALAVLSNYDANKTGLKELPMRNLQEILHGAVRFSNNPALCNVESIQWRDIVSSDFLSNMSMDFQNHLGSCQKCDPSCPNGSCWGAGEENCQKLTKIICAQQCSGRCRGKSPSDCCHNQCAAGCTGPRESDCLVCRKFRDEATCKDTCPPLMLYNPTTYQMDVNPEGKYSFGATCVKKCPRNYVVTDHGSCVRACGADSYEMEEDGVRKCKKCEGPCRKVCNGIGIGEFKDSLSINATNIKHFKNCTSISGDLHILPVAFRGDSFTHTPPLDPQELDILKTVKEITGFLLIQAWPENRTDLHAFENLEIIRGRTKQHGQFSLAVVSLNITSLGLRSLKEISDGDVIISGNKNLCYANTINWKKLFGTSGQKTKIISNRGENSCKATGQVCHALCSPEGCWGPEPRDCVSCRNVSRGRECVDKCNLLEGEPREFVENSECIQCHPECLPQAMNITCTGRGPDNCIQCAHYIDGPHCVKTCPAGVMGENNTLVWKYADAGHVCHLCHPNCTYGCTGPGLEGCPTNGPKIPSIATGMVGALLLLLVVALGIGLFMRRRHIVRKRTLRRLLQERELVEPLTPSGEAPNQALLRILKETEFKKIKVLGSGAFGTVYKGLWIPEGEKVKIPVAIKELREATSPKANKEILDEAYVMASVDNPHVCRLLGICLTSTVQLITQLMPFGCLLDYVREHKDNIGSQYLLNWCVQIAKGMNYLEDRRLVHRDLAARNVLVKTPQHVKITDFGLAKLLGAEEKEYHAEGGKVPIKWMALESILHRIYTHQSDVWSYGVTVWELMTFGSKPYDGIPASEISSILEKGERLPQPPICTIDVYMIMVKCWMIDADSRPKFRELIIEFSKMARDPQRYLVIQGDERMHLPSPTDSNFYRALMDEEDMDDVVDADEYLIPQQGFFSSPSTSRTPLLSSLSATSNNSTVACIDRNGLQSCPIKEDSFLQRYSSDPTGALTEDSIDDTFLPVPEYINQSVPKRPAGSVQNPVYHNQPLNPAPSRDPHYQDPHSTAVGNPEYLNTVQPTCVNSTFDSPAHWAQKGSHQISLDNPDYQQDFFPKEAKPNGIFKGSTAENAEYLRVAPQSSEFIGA
# [18] = target: Follistatin-related protein 3 (Homo sapiens) (UniProt O95633); assay: compounds binding follistatin-related protein 3 – biochemical, small-molecule microarray, 635 nm fluorescence, primary screen (AID 1105); details: FSTL3 binding, higher = more signal;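 further: score merges emission near 667 nm and signal to noise per printed spot across three slides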
# Follistatin-related protein 3 (Homo sapiens), sequence (O95633 whole entry, looked up): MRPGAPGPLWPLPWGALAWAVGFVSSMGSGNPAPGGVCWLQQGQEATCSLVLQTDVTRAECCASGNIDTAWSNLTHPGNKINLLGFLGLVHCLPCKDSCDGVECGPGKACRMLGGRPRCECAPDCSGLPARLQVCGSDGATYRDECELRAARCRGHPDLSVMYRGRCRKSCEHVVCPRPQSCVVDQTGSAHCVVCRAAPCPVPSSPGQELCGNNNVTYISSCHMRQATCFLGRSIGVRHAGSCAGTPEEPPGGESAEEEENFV
# [19] = target: Dickkopf-related protein 1 (Homo sapiens) (UniProt O94907); assay: small molecules binding DKK1 protein – biochemical, small-molecule microarray, 635 nm fluorescence scan, primary screen (AID 1106); details: higher = more signal;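 further: score merges emission near 667 nm with signal to noise over three replicate slides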
# Dickkopf-related protein 1 (Homo sapiens), sequence (O94907 whole entry, looked up): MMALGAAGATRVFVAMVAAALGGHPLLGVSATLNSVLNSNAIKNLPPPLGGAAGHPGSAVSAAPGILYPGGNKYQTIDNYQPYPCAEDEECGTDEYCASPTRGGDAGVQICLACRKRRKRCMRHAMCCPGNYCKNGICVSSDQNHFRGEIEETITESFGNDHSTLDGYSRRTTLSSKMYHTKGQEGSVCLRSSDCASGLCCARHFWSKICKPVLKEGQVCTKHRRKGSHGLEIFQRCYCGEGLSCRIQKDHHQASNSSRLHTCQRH
# [20] = tested on: Inhibin beta A chain (activin A); assay: small molecules binding activin A – biochemical, small-molecule microarray, 635 nm fluorescence scan, primary screen (AID 1107); details: INHBA, higher = more signal;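 further: mouse activin A protein probed at 4.33 µg/mL on printed slides; score merges bound-protein fluorescence near 667 nm with spot signal-to-noise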
Structure (SMILES),composite z-score [1],z-score [2],z-score [3],z-score [4],composite z-score [5],z-score [6],composite z-score [7],composite z-score [8],composite z-score [9],composite z-score [10],composite z-score [11],composite z-score [12],composite z-score [13],z-score [14],composite z-score [15],composite z-score [16],composite z-score [17],composite z-score [18],composite z-score [19],composite z-score [20]
COCCOC(=O)N1C(=O)[C@@]2(c3cc(C#CCC(C(=O)OC)C(=O)OC)ccc31)[C@H](C(=O)Nc1nc3ccccc3s1)[C@H]1C(=O)O[C@H](c3ccccc3)[C@H](c3ccccc3)N1[C@@H]2c1ccc(OCCO)cc1,1.54,1.74 (inactive),0.657 (inactive),2.14 (inactive),1.43,1.43 (inactive),0.483,1.89,1.05,0.232,0.659,0.0831,0.164,0.0491 (inactive),1.48,1.32,1.03,1,1.04,0.286
O=C1C2C=CC(C(O)c3cccs3)N(Nc3ccc([N+](=O)[O-])cc3)C2C(=O)N1c1ccccc1 (stereo not given),0.32,-0.198 (inactive),1.14 (inactive),1.88 (inactive),2.98,-0.0849 (inactive),-0.0636,-0.13,0.788,-0.0947,0.672,0.352,0.25,1.15 (inactive),0.534,0.684,0.346,0.393,0.21,0.796
COCCOC(=O)N1C(=O)[C@@]2(c3cc(C#CCCO)ccc31)[C@H](c1ccccc1OCCO)N1[C@H](c3ccccc3)[C@H](c3ccccc3)OC(=O)[C@H]1[C@@H]2C(N)=O,1.55,1.48 (inactive),0.142 (inactive),2.99 (inactive),3.08,2.16 (inactive),-0.123,1.6,1.11,0.0111,1.3,-0.154,0.0318,-1.51 (inactive),1.19,1.21,0.312,1.05,0.433,-0.0938
O=C1[C@@H]2[C@@H](CC(COc3ccccc3)=C([C@H](O)CCc3ccccc3)[C@@H]2CO)C(=O)N1Cc1ccccc1,1.08,0.77 (inactive),0.369 (inactive),3.2 (inactive),1.39,0.707 (inactive),-0.176,0.127,0.453,-0.0828,0.764,-0.0833,-0.264,0.187 (inactive),0.408,-0.0949,0.256,0.679,0.286,0.343
Cc1ccc(S[C@]2(C(=O)NC(C)C)CC(=O)N(C3CCCCC3)[C@@H]2c2ccc(CO)cc2I)cc1,1.54,-1.15 (inactive),0.145 (inactive),2.68 (inactive),2.84,-0.317 (inactive),-0.0977,0.7,0.884,0.0203,1.16,0.763,0.547,-0.504 (inactive),0.612,0.621,-0.242,1.19,0.205,0.0441
COc1ccc([Si](C)(C)[C@H]2[C@H](CC(=O)N3CCC[C@H]3CO)O[C@@]3(C(=O)N(Cc4ccc(N5CCCCC5=O)cc4)c4ccccc43)[C@@H]2C)cc1,1.54,-0.398 (inactive),0.591 (inactive),-0.801 (inactive),2.51,2.32 (inactive),-0.18,1.41,1.06,-0.0531,1.17,-0.28,-0.466,-1.16 (inactive),1.18,1.09,0.639,1.23,0.863,0.704
CC(C)OC(=O)CC(=O)CC(O)c1cccc([N+](=O)[O-])c1 (stereo not given),1.09,-4.2 (inactive),-1.84 (inactive),-2.74 (inactive),1.64,0.305 (inactive),-0.186,-0.164,0.83,-0.0215,0.784,0.645,0.851,-2.86 (inactive),0.366,0.814,-0.113,0.753,-0.229,0.916
C=CCC(OC(C)=O)[C@@H]1[C@@H](N(Cc2cc3ccccc3o2)C(=O)Cc2ccc(OC)cc2)c2cc(OCCCO)ccc2N1C(=O)c1ccc2ccccc2n1 (stereo not given in full),0.404,-0.256 (inactive),-0.844 (inactive),0.292 (inactive),0.295,1.03 (inactive),0.0478,0.356,0.0707,0.0453,0.0682,0.0671,0.393,-0.536 (inactive),0.116,0.0115,0.357,0.367,0.0467,1.42
CC(C)=C1C(=O)C(c2ccccc2)=C2CN3C(=O)N(CCc4ccccc4)C(=O)[C@]3(C)[C@H]21,-0.638,-0.37 (inactive),-0.262 (inactive),1.48 (inactive),1.19,-1.27 (inactive),0.211,-0.335,0.451,-0.0251,1.27,0.915,1.13,1.15 (inactive),0.139,-0.701,-0.276,-0.0755,-0.538,1.02
CC=CC(O)C1C=CC2C(=O)NC(=O)C2N1Nc1ccc(Cl)cc1Cl (stereo not given),-0.193,-6.04 (inactive),-2 (inactive),0.624 (inactive),2.28,-1.13 (inactive),0.0598,-0.376,0.0204,-0.148,0.547,0.171,0.55,1.9 (inactive),0.506,-1.11,0.277,0.46,0.522,1.42
